Experimental data: ChEMBL document CHEMBL1961873, “Compounds: GSK PKIS; Assays: Nanosyn kinase panel” (2012)

Columns and labels:
[1] = biological target: Protein kinase C gamma type (Homo sapiens) (UniProt P05129); conditions: at 1 µM;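 also: each value is an averaged percent inhibition of the enzyme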
[2] = biological target: T1, Protein kinase C iota type (Homo sapiens) (UniProt P41743); conditions: at 0.1 µM
T1 sequence (whole entry): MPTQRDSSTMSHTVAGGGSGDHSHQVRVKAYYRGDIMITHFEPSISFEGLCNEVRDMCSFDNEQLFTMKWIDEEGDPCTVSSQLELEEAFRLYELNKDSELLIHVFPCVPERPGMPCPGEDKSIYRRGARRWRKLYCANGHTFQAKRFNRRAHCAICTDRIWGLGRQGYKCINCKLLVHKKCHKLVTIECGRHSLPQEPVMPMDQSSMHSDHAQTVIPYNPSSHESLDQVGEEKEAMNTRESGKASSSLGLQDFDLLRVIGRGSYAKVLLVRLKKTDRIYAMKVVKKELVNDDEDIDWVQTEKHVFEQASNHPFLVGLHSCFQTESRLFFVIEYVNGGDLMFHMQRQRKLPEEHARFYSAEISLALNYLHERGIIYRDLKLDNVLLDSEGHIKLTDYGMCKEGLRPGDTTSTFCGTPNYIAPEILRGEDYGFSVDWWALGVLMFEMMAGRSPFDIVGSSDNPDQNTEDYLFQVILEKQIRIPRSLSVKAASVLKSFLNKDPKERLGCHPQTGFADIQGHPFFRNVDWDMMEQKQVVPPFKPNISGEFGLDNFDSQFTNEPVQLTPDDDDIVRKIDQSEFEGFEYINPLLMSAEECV

[3] = biological target: T1, Protein kinase C iota type (Homo sapiens); conditions: at 1 µM
[4] = biological target: Protein kinase C theta type (Homo sapiens) (UniProt Q04759); conditions: at 0.1 µM
Chain of Protein kinase C theta type (Homo sapiens) (Q04759 whole entry, looked up): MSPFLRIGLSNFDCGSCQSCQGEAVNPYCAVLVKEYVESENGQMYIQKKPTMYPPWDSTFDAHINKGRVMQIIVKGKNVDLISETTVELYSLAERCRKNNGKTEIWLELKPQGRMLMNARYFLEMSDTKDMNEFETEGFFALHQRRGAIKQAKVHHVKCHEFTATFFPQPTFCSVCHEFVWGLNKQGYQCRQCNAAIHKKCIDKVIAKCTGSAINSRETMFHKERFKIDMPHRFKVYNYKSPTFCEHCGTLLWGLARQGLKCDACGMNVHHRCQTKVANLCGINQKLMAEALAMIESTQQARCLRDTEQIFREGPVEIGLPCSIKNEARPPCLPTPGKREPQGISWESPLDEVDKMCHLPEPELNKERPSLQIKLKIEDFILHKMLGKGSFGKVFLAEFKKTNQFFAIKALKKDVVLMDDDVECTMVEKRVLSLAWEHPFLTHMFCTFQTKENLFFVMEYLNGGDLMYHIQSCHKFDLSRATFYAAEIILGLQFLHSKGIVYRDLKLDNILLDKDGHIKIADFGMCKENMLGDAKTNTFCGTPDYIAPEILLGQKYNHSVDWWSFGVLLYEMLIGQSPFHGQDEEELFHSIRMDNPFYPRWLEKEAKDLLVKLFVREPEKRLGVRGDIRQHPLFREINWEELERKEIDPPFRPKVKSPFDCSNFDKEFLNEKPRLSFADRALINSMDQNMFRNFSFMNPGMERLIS

[5] = biological target: Protein kinase C theta type (Homo sapiens) (UniProt Q04759); conditions: at 1 µM
[6] = biological target: Protein kinase C beta type (Homo sapiens) (UniProt P05771); conditions: at 0.1 µM
Chain of Protein kinase C beta type (Homo sapiens) (P05771 2-671 limits assumed): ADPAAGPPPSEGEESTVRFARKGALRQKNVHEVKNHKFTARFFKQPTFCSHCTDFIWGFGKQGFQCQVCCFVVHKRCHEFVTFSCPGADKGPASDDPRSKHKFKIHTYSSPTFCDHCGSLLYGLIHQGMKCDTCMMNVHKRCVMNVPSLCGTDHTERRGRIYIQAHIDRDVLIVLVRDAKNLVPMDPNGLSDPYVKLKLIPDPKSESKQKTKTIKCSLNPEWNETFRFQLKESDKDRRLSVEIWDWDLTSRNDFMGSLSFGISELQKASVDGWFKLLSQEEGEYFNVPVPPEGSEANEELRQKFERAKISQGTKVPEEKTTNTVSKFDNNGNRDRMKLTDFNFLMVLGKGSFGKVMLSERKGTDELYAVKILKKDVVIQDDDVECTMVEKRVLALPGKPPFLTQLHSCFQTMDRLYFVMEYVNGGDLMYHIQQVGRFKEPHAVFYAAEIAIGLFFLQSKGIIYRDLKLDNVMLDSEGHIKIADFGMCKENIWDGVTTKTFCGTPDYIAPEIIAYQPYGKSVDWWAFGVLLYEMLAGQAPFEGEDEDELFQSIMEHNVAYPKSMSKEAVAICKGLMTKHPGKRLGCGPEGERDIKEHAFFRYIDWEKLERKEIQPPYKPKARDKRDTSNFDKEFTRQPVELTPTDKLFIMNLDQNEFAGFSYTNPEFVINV

[7] = biological target: Protein kinase C beta type (Homo sapiens) (UniProt P05771); conditions: at 1 µM
[8] = biological target: T2, Serine/threonine-protein kinase D1 (Homo sapiens) (UniProt Q15139); conditions: at 0.1 µM
T2 sequence (whole entry): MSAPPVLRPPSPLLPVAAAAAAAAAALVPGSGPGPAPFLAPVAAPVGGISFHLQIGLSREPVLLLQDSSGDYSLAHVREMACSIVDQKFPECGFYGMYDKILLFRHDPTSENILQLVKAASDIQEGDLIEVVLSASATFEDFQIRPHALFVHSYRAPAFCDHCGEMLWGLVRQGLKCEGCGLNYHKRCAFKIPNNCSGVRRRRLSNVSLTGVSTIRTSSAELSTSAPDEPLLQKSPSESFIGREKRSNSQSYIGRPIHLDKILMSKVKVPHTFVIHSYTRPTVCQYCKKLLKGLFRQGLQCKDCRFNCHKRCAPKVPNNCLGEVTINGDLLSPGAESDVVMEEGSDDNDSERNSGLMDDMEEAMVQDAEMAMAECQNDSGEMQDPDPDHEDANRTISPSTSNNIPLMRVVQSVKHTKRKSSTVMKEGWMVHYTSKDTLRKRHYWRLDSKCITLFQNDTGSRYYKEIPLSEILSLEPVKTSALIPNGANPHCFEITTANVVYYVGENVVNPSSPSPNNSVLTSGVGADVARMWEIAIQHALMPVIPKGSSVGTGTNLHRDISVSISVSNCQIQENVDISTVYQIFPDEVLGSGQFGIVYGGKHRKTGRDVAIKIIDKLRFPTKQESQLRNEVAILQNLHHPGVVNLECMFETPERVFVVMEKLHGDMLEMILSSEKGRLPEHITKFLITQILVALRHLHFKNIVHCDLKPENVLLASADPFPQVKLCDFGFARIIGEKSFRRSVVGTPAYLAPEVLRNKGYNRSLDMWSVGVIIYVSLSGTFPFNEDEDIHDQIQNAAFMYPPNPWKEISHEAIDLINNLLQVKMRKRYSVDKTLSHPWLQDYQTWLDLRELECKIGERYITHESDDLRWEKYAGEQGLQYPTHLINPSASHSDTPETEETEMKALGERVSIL

[9] = biological target: T2, Serine/threonine-protein kinase D1 (Homo sapiens); conditions: at 1 µM
[10] = biological target: T3, Serine/threonine-protein kinase D2 (Homo sapiens) (UniProt Q9BZL6); conditions: at 0.1 µM;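 also: reported percent inhibition values are means, part of the GSK PKIS kinase panel screen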
T3 sequence (whole entry): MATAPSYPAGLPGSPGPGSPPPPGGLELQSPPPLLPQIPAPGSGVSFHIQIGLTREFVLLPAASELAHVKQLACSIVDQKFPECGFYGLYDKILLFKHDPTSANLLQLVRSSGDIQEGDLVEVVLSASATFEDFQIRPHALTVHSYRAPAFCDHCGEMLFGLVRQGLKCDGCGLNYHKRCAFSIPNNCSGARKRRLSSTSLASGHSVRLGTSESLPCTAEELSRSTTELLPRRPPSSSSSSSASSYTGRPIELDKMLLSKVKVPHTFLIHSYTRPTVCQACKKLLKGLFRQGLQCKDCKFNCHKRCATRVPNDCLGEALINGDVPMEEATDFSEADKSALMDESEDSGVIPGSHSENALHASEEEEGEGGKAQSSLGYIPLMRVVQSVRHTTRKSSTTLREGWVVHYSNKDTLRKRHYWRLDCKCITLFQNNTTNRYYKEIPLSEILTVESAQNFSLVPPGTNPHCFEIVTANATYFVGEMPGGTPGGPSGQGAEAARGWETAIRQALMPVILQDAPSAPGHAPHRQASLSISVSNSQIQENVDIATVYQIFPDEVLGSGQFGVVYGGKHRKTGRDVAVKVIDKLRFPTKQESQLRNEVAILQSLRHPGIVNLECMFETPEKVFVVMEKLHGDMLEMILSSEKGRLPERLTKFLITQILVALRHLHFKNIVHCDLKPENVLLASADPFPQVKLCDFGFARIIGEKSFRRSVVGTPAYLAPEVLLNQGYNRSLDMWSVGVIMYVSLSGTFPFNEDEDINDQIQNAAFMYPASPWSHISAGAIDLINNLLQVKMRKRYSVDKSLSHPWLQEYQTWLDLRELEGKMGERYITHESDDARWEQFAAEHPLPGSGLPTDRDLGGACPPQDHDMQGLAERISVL

SMILES | inhibition [1] [%] | inhibition [2] [%] | inhibition [3] [%] | inhibition [4] [%] | inhibition [5] [%] | inhibition [6] [%] | inhibition [7] [%] | inhibition [8] [%] | inhibition [9] [%] | inhibition [10] [%]
CCCN1CCC(c2ccc(Nc3nc(Nc4cc(F)ccc4C(N)=O)c4cc[nH]c4n3)c(OC)c2)CC1 | 29.8 | 0.78 | 1.12 | 2.2 | 8.87 | 1.54 | 6.05 | 21.5 | 73.8 | 18
Clc1ccc(-c2nn3ncccc3c2-c2ccnc(Nc3ccccc3)n2)cc1 | -1.39 | 0.23 | 0.46 | 0.91 | -0.72 | -0.06 | 3.99 | 1.65 | 2.76 | 1.23
COc1cc2c(cc1Nc1nc(Nc3ccsc3C(N)=O)c3cc[nH]c3n1)N(C(=O)CN(C)C)CCC2(C)C | 44 | 2.68 | 5.01 | 4.59 | 16.2 | 3.45 | 15 | 11.2 | 58.5 | 17.5
CCN1CCC(CC(=O)Nc2n[nH]c3nnc(-c4cccc(F)c4F)cc23)CC1 | 1.09 | 0.63 | 1.36 | 0.68 | 1.31 | 0.16 | 0.85 | 0.72 | 1.85 | 2.45
CN(C)CCOc1ccc(-c2nc(-c3ccncc3)c(-c3ccc4c(c3)CC/C4=N\O)[nH]2)cc1 | 3.66 | 3.25 | 3.37 | 2.07 | 2.93 | 0.36 | 3.35 | 3.26 | 6.18 | 2.55
NS(=O)(=O)c1ccc(N/N=C2\C(=O)Nc3ccc4ncccc4c32)cc1 | 11.8 | -0.86 | 1.52 | 2.1 | 11.8 | 1.28 | 3.78 | 12.6 | 62.2 | 9.02
CC1=C(C(=O)Nc2cc(Cl)c3[nH]ncc3c2)C(c2ccc(C(F)(F)F)cc2)CC(=O)N1 (stereo not given) | 3.46 | 1.43 | 1.11 | 5.67 | 28.3 | 1.98 | 2.19 | 2.79 | 6.51 | 3.43
COC(=O)Nc1nc2ccc(S(=O)(=O)c3ccc(NC(=O)Nc4cc(C(F)(F)F)ccc4F)cc3)cc2[nH]1 | 1.8 | 0.65 | 1.49 | 0.7 | -0.17 | 0.33 | 0.07 | 2.33 | 5.18 | 2.66
Nc1nc(-c2ccc(F)cc2)c(-c2ccc3ncccc3n2)s1 | 4.5 | 2.17 | 1.59 | 1.69 | 3.74 | 1.11 | 3.48 | 8 | 45 | 8.22
Cc1ccc2c(-c3ccnc(Nc4ccccc4)n3)c(-c3ccc(F)cc3)nn2n1 | 2.17 | 1.43 | 3.68 | 1.21 | 1.16 | 1.79 | 12.3 | 10.1 | 70.6 | 24.6
CCn1c(-c2nonc2N)nc2cnc(Oc3cccc(NC(=O)c4ccc(N(C)C)cc4)c3)cc21 | 28.3 | 6.04 | 45 | 5.55 | 32.3 | 4.27 | 21.8 | 1.61 | 4.29 | 1.81
CC(C)(CO)CNC(=O)c1ccc2c(c1)/C(=N/Nc1ccc(S(N)(=O)=O)cc1)C(=O)N2 | 3.43 | -0.53 | -0.82 | 0.56 | 0.9 | 0.36 | 1.12 | 0.49 | 13.9 | 0.9
COc1ccc2c(-c3ccnc(Nc4cccc(OC(F)(F)F)c4)n3)cnn2n1 | 1.65 | 2.36 | 1.45 | 2.59 | 4.8 | 1.08 | 5.19 | 3.42 | 6.19 | 3.92
CCn1c(-c2nonc2N)nc2c(C#CC(C)(C)O)ncc(OC3CCNCC3)c21 | 89.5 | -0.03 | 6.53 | 38 | 81.5 | 19.7 | 61.7 | 4.17 | 13.4 | 3.98
CN1CCC(n2cnc(-c3ccc(F)cc3)c2-c2ccnc(N)n2)CC1 | 8.99 | 0.59 | 0.68 | 1.72 | 3.61 | 2.83 | 12.3 | 4.67 | 26.3 | 3.25
COc1cc(N2CCN(C(C)C)CC2)ccc1Nc1nc(Nc2ccc(F)cc2C(N)=O)c2cc[nH]c2n1 | 15.7 | -0.5 | 0.42 | 2.56 | 4.69 | 1.59 | 5.72 | 61.7 | 84.3 | 59.9
Nc1nc(-c2cccc(Cl)c2)c(-c2ccc3ncccc3n2)s1 | 6.65 | 2.71 | 1.25 | 4.95 | 5.67 | 2.82 | 2.11 | 5.85 | 35 | 7.33
